# Experimental data published in PubChem BioAssay AID376 (PDSP, 2006).
# The campaign covered roughly 2,000 compounds. About 250 (12%) were called active. What follows is part of a selection rich in actives, with near analogues and random picks from the rest. Values without a mark were called inactive. Cut-off read from the data, not from the text of the source: active = hERG blockade below about -20% or above about 20%; inactive = in between.
# Target: Voltage-gated inwardly rectifying potassium channel KCNH2 (Homo sapiens) (UniProt Q12809)
# Assay: modulators of KCNH2 ion channel function, cellular (AID 376);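 note: 0% = buffer alone and 100% = reference blocker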
# Settings: hERG-expressing cells, channel activity single-concentration screen; concentration not given here
# Voltage-gated inwardly rectifying potassium channel KCNH2 (Homo sapiens), sequence (Q12809 whole entry, looked up): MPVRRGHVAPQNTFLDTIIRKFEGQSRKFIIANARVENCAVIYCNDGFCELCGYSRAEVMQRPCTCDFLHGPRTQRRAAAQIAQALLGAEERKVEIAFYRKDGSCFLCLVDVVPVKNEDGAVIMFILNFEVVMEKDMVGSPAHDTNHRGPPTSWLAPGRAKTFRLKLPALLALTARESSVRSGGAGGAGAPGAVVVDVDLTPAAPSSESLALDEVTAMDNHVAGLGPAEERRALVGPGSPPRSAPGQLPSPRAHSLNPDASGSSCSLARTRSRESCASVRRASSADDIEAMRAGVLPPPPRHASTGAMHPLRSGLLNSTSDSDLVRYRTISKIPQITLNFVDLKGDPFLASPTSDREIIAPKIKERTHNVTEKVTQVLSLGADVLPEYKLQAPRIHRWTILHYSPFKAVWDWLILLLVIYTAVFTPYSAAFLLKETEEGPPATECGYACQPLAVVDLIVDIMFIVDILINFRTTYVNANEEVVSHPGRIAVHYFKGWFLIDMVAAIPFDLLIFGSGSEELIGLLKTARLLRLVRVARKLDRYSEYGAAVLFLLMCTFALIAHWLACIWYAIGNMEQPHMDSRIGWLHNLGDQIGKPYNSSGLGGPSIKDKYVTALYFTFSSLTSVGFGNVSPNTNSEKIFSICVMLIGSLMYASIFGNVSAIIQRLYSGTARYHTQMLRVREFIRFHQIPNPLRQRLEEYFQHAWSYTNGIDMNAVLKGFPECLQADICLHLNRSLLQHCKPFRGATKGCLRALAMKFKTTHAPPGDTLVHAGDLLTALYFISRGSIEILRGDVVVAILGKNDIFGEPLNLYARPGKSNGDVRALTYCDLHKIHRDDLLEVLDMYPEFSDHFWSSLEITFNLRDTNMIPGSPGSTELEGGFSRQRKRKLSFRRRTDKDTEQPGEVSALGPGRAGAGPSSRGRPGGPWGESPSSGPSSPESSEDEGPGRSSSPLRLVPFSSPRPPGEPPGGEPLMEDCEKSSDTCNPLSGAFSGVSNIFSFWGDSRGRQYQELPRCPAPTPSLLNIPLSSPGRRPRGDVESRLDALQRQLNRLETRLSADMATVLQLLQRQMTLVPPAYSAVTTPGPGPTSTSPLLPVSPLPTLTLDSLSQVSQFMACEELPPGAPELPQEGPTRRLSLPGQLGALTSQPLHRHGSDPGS
row,Compound,hERG blockade
1,CC(C)(N=NC(C)(C)C(=N)N)C(=N)N,63.7% (active)
2,CC(C)C(=O)C(C)(C)CCc1ccccn1,1.93%
3,Clc1ccc(CN2CCCN(Cc3ccc(Cl)cc3)C2c2cc3ccccc3c3ccccc23)cc1,-5.92%
4,O=C(c1nc2ccc([N+](=O)[O-])cc2[nH]c1=O)C(O)c1ccc2c(c1)OCO2 (stereo not drawn),-14.1%
5,O=C(O)CCc1c2ccc(=O)c(O)c-2oc2c(O)c(O)ccc12,6.94%
6,CC(C(=O)O)C(=Cc1ccc2c(c1)OCO2)C(=O)O (stereo not drawn),0.849%
7,Nc1ccc(S(=O)(=O)Nc2cnc3ccccc3n2)cc1,8%
8,Cc1cccc2c1Oc1ccccc1C2NC(=O)c1ccc([N+](=O)[O-])cc1 (stereo not drawn),32.2% (active)
9,Nc1nc(SCc2ccccc2)c2ncn(Cc3ccccc3)c2n1,-3.09%
10,CN(N=Cc1ccccc1O)c1ccc2ccccc2n1,-0.991%
11,Ic1ccc2c(c1)N(c1ccccc1)c1cc(Nc3ccc4nc5ccc(I)cc5[n+](-c5ccccc5)c4c3)ccc1N2,30.3% (active)
12,c1ccc2c(c1)c1ccccc1n2Cn1c2ccccc2c2ccccc21,-38.4% (active)
13,C[n+]1cccc(C=Cc2ccc3cccc(O)c3n2)c1,48.1% (active)
14,N#CC(C#N)=NNc1ccc2cn[nH]c2c1,-4.08%
15,CC1=NN(c2ccccc2)C(=O)C1N=Nc1ccc(S(N)(=O)=O)cc1 (stereo not drawn),14.6%
16,C=CCSc1nc2ccccc2c(=O)n1Cc1ccco1,3.62%
17,NC(=O)NOCC1NC(=O)NC1=O (stereo not drawn),-12%
18,Cc1c(Cl)c(S(N)(=O)=O)cc(S(N)(=O)=O)c1NC(=O)c1ccc(Cl)cc1,12.5%
19,CN(Cc1cc(Cl)cc(Cl)c1O)Cc1c(O)ccc2ccccc12,10.9%
20,Cc1cc(=O)oc2cc(O)c(CN(C)CC(=O)O)cc12,0.517%
21,CC12CCC(=O)C=C1CCC1C2C(O)CC2(C)C1CCC2(O)C(=O)COC(=O)C1CCCC1 (stereo not drawn),-2.63%
22,C1CCN(CCC2CCCCN2)CC1 (stereo not drawn),-0.957%
23,Cc1ccc(N=Nc2c(O)ccc3cc(S(=O)(=O)O)ccc23)cc1,31% (active)
24,O=C1c2ccccc2C(=O)c2c(Nc3ccc4c5c(cccc35)C(=O)c3ccccc3-4)cccc21,-13.6%
25,C=C(C)CN(CC#N)CC(=C)C,-3.17%
26,O=C(O)c1cccc(N=Nc2c(S(=O)(=O)O)ccc3c2C(=O)c2ccccc2C3=O)c1O,6.27%
27,O=C(O)C=CC=Cc1ccc2c(c1)OCO2,-8.5%
28,Cc1cc(OCC(=O)O)c(Cl)cc1Cl,3.22%
